# Test results published in publication PMC7862700, “An all-to-all approach to the identification of sequence-specific readers for epigenetic DNA modifications on cytosine”.
# What was measured:
# Assay in all cases: DAPPL (digital affinity profiling via proximity ligation, sequencing); 10 mM Tris-HCl pH 7.5, 50 mM NaCl, 1 mM DTT, 4% glycerol, room temperature, 30 min; GST-TFs on glutathione beads, 16-mer random dsDNA library, 0.1% formaldehyde crosslink after washing; high values mean tight binding
# FEV = molecular target: T1, FEV (Homo sapiens, UniProt Q99581 1-238); settings: protein: recombinant; tags: N-terminal GST; dsDNA, one strand shown
# T1 sequence: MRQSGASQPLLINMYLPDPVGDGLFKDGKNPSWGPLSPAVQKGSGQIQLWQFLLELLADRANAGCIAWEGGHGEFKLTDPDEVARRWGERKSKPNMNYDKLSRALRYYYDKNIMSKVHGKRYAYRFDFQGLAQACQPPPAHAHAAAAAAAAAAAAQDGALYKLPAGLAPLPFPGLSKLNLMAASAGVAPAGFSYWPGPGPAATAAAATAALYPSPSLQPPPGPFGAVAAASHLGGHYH
# Method in brief: (§1)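 Beads coated with glutathione captured GST-fused human transcription factors that had been expressed in yeast, and the factors were then given DNA barcodes and pooled with a tag-only sample. The pools were incubated with 200 nmole of a random double-stranded 16-mer DNA library in Tris/NaCl/DTT/glycerol buffer for 30 min at room temperature, washed, crosslinked with 0.1% formaldehyde and proximity-ligated with BsaI/T4 ligase at 37 °C for 1 h. PCR amplification and Illumina NextSeq500 sequencing came last. Binding signal is each hexamer's read frequency for a factor divided by its frequency for the tag-only sample.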
# ETV5 = ETV5 (Homo sapiens, UniProt P41161 1-510); settings: protein: recombinant; tags: N-terminal GST; dsDNA, one strand shown
# ETV5, sequence (P41161 whole entry): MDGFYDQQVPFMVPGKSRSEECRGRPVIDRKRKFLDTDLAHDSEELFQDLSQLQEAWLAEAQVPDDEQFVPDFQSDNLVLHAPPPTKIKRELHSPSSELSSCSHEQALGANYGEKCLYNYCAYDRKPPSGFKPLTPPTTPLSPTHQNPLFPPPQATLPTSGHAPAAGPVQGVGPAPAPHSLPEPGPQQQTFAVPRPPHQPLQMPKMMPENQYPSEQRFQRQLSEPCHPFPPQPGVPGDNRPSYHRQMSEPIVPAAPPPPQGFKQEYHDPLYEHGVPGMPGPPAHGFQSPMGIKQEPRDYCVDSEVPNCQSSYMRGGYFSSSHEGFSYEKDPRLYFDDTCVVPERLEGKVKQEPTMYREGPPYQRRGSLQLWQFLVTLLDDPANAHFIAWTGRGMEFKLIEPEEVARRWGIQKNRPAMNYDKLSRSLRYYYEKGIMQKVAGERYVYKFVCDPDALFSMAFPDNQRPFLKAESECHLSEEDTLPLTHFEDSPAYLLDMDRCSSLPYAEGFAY
# Method in brief: as §1
# HSF1 = HSF1 (Homo sapiens, UniProt Q00613 1-529); settings: protein: recombinant; tags: N-terminal GST; chain copies: 3; dsDNA, one strand shown
# HSF1, sequence (Q00613 whole entry): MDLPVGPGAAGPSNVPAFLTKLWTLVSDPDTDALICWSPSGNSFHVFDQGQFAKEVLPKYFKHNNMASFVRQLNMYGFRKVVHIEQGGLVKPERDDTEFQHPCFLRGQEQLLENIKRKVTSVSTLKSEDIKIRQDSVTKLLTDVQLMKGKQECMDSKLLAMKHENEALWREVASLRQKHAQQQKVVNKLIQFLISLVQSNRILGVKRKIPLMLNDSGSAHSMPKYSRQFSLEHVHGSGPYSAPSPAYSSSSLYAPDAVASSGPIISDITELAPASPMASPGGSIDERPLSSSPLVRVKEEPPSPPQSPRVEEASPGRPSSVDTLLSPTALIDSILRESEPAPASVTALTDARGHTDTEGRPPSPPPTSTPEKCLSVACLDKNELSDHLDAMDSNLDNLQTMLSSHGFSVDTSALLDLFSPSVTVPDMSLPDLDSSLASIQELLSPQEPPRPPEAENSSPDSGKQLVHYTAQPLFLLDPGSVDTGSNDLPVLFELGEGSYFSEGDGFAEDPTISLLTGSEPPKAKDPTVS
# Method in brief: as §1
# SPIC = molecular target: T2, SPIC (Homo sapiens, UniProt Q8N5J4 1-248); settings: protein: recombinant; tags: N-terminal GST; dsDNA, one strand shown
# T2 sequence: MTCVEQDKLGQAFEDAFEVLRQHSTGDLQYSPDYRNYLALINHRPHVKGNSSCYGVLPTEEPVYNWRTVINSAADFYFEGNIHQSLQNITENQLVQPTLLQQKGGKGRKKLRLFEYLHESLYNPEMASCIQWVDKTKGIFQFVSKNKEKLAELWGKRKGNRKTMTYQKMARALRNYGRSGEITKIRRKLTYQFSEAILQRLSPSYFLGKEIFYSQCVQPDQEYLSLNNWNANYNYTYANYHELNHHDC
# Method in brief: as §1
# ELF4 = ELF4 (Homo sapiens, UniProt Q99607 1-663); settings: protein: recombinant; tags: N-terminal GST; dsDNA, one strand shown
# ELF4, sequence (Q99607 whole entry): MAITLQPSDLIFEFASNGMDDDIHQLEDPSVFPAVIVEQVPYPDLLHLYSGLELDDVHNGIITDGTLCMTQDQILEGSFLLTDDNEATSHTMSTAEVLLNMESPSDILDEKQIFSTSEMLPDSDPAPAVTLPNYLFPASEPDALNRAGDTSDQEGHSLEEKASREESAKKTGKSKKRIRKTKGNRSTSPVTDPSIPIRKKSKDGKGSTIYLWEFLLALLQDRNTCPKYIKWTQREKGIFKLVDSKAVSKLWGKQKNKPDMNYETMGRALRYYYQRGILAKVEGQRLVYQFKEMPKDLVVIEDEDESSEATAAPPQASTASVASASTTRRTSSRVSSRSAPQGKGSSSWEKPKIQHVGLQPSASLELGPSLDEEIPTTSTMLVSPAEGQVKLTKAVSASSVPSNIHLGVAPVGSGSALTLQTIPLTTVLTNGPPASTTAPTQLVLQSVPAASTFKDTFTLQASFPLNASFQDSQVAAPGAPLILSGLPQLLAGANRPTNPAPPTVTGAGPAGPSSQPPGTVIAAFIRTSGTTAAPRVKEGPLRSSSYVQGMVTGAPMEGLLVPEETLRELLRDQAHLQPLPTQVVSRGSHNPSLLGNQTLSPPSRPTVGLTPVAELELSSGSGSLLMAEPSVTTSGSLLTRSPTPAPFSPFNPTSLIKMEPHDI
# Method in brief: as §1
# ELK4 = molecular target: T3, ELK4 (Homo sapiens, UniProt P28324-2 1-405); settings: protein: recombinant; tags: N-terminal GST; dsDNA, one strand shown
# T3 sequence: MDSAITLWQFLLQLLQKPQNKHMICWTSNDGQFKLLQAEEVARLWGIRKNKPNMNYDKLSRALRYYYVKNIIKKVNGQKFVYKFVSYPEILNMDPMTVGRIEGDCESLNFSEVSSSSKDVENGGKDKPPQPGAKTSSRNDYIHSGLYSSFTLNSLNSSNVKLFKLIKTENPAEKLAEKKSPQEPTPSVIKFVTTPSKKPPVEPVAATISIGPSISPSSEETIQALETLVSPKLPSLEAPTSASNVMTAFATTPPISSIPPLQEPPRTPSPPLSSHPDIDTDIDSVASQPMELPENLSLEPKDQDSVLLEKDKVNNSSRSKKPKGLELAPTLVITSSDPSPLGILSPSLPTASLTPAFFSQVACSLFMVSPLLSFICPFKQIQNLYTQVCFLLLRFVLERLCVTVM
# Method in brief: as §1
# ETV2 = molecular target: T4, ETV2 (Homo sapiens, UniProt O00321 1-342); settings: protein: recombinant; tags: N-terminal GST; dsDNA, one strand shown
# T4 sequence: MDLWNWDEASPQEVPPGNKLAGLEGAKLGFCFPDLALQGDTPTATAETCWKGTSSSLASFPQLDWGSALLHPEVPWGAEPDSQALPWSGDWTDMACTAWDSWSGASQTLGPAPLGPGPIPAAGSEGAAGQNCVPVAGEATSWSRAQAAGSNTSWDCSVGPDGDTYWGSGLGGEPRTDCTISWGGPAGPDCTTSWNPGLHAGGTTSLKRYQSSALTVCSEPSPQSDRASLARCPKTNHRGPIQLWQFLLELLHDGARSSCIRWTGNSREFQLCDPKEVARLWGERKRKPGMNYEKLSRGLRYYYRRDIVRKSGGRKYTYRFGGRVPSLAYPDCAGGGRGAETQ
# Method in brief: as §1
# ELF3 = molecular target: T5, ELF3 (Homo sapiens, UniProt P78545 1-371); settings: protein: recombinant; tags: N-terminal GST; dsDNA, one strand shown
# T5 sequence: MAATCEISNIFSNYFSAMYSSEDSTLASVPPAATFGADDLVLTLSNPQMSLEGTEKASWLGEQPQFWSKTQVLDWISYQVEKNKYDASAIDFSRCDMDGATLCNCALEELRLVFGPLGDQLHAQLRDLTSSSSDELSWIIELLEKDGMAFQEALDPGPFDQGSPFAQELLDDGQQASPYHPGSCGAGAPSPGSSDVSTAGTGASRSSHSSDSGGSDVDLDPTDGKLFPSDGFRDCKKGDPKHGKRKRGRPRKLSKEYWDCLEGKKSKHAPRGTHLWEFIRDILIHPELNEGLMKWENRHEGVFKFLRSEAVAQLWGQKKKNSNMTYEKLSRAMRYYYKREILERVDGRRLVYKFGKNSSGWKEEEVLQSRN
# Method in brief: as §1
# CRX = CRX (Homo sapiens, UniProt O43186 1-299); settings: protein: recombinant; tags: N-terminal GST; dsDNA, one strand shown
# CRX, sequence (O43186 whole entry): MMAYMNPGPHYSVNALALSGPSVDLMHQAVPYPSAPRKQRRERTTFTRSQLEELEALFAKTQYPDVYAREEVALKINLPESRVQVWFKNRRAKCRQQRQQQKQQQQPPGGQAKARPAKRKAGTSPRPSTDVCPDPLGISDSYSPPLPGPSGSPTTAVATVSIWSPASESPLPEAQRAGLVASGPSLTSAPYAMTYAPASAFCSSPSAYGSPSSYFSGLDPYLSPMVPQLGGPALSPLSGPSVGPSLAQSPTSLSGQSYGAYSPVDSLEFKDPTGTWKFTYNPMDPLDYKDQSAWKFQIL
# Method in brief: as §1
# ETV1 = ETV1 (Homo sapiens, UniProt P50549 1-477); settings: protein: recombinant; tags: N-terminal GST; dsDNA, one strand shown
# ETV1, sequence (P50549 whole entry): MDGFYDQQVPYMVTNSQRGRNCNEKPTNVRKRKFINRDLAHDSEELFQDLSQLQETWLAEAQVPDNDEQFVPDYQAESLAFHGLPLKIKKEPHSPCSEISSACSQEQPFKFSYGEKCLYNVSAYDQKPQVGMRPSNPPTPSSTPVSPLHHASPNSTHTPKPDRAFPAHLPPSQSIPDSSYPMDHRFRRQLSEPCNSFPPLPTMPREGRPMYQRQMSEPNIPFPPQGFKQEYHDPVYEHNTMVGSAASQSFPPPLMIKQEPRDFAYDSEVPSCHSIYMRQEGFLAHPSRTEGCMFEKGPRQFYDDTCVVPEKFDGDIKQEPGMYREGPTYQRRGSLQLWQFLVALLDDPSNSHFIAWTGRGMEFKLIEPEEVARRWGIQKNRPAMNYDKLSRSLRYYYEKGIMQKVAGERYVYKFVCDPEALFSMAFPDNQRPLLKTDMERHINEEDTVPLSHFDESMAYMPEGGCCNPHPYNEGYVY
# Method in brief: as §1
# ERF = molecular target: T6, ERF (Homo sapiens, UniProt P50548 1-548); settings: protein: recombinant; tags: N-terminal GST; dsDNA, one strand shown
# T6 sequence: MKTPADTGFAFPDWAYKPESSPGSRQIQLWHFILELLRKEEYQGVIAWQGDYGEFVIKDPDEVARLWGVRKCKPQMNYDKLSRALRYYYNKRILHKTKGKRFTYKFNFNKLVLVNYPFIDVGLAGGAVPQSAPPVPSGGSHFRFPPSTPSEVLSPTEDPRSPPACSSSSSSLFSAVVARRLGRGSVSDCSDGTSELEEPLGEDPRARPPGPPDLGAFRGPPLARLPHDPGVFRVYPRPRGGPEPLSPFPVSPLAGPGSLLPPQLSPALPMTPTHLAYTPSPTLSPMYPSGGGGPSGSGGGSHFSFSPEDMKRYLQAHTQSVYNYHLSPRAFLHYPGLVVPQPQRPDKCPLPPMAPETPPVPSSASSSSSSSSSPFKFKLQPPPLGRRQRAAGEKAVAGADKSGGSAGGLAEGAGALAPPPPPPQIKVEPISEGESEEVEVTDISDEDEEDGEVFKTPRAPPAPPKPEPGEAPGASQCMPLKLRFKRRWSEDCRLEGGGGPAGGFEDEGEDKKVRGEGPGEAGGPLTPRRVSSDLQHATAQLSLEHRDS
# Method in brief: as §1
# ETV3L = molecular target: T7, ETV3L (Homo sapiens, UniProt Q6ZN32 1-361); settings: protein: recombinant; tags: N-terminal GST; dsDNA, one strand shown
# T7 sequence: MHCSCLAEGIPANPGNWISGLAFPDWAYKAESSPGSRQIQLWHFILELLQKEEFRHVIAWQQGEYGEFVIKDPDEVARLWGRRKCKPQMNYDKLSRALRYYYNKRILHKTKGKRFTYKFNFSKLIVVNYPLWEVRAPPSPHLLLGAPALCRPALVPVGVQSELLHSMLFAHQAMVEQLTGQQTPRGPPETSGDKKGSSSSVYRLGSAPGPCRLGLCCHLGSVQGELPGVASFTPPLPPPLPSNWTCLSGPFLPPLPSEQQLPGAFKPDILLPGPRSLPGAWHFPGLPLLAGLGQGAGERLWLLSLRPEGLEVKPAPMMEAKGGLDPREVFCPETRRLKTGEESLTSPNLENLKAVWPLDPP
# Method in brief: as §1
# ETS2 = molecular target: T8, ETS2 (Homo sapiens, UniProt P15036 1-469); settings: protein: recombinant; tags: N-terminal GST; dsDNA, one strand shown
# T8 sequence: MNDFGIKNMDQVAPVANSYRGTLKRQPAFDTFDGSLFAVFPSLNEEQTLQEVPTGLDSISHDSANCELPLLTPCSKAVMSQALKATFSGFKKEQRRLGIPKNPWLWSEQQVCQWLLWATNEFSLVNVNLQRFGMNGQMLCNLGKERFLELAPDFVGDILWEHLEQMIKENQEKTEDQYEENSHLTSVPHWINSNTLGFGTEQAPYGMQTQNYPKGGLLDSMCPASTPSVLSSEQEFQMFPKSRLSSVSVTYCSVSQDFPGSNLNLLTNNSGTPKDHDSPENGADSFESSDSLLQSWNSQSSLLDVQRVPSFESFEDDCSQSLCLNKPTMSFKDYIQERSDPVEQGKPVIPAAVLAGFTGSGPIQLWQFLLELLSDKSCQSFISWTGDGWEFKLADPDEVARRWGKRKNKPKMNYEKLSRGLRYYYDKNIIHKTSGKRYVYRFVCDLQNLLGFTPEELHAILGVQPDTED
# Method in brief: as §1
# SPDEF = molecular target: T9, SPDEF (Homo sapiens, UniProt O95238 1-335); settings: protein: recombinant; tags: N-terminal GST; dsDNA, one strand shown
# T9 sequence: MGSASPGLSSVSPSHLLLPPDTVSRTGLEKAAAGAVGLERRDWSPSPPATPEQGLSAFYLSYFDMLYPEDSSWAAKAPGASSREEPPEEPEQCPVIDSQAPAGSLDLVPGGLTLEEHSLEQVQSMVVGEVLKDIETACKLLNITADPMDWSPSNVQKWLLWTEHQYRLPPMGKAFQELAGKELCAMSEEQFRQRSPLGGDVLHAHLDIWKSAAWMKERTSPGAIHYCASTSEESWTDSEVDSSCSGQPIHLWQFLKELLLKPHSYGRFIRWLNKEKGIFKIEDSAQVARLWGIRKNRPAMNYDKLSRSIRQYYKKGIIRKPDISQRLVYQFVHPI
# Method in brief: as §1
# ETV7 = molecular target: T10, ETV7 (Homo sapiens, UniProt Q9Y603 1-341); settings: protein: recombinant; tags: N-terminal GST; dsDNA, one strand shown
# T10 sequence: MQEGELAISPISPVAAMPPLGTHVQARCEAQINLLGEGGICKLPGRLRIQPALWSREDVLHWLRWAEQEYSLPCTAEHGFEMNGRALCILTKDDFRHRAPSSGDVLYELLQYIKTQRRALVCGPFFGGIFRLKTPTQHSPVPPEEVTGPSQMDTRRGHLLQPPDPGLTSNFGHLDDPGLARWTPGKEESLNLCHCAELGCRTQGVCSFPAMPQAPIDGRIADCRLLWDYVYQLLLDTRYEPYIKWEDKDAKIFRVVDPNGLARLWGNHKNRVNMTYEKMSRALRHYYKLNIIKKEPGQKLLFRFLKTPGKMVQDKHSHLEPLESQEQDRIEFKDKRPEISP
# Method in brief: as §1
# ELF5 = molecular target: T11, ELF5 (Homo sapiens, UniProt Q9UKW6-2 1-255); settings: protein: recombinant; tags: N-terminal GST; dsDNA, one strand shown
# T11 sequence: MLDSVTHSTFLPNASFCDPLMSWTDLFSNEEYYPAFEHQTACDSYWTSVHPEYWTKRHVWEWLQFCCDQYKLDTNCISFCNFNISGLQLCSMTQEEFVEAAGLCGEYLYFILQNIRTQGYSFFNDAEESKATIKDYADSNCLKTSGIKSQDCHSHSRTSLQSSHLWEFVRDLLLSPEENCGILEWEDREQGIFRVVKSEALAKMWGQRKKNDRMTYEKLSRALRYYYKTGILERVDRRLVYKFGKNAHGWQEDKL
# Method in brief: as §1
# ETV3 = molecular target: T12, ETV3 (Homo sapiens, UniProt P41162-2 1-143); settings: protein: recombinant; tags: N-terminal GST; dsDNA, one strand shown
# T12 sequence: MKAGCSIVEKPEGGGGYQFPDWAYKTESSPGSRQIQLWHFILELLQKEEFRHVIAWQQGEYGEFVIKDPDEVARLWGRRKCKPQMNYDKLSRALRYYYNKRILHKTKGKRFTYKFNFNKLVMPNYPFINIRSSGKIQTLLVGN
# Method in brief: as §1
# ETV6 = ETV6 (Homo sapiens, UniProt P41212 1-452); settings: protein: recombinant; tags: N-terminal GST; dsDNA, one strand shown
# ETV6, sequence (P41212 whole entry): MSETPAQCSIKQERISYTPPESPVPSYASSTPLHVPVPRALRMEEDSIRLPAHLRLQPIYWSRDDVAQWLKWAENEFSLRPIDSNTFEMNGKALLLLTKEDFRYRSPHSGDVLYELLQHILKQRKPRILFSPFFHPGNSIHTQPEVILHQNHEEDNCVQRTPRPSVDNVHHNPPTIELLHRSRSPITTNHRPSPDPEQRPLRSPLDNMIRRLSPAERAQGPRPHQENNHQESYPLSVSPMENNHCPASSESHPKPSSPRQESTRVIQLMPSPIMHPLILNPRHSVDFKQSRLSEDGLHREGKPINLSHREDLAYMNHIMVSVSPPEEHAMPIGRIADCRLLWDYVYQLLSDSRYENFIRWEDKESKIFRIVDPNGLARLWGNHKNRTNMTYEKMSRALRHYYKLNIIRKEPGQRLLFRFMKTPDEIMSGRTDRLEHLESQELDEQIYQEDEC
# Method in brief: as §1
sequence,measurement,setting,value
CGCCTC,binding signal,FEV,"1.45 fold enrichment (6-mer frequency, TF over GST control)"
same,binding signal,ETV5,"1.4 fold enrichment (6-mer frequency, TF over GST control)"
same,binding signal,HSF1,"1.1 fold enrichment (6-mer frequency, TF over GST control)"
same,binding signal,SPIC,"1.33 fold enrichment (6-mer frequency, TF over GST control)"
same,binding signal,ELF4,"1.39 fold enrichment (6-mer frequency, TF over GST control)"
same,binding signal,ELK4,"1.14 fold enrichment (6-mer frequency, TF over GST control)"
same,binding signal,ETV2,"1.51 fold enrichment (6-mer frequency, TF over GST control)"
same,binding signal,ELF3,"1.49 fold enrichment (6-mer frequency, TF over GST control)"
same,binding signal,CRX,"1.05 fold enrichment (6-mer frequency, TF over GST control)"
same,binding signal,ETV1,"1.42 fold enrichment (6-mer frequency, TF over GST control)"
same,binding signal,ERF,"1.37 fold enrichment (6-mer frequency, TF over GST control)"
same,binding signal,ETV3L,"1.49 fold enrichment (6-mer frequency, TF over GST control)"
same,binding signal,ETS2,"1.27 fold enrichment (6-mer frequency, TF over GST control)"
same,binding signal,SPDEF,"1.39 fold enrichment (6-mer frequency, TF over GST control)"
same,binding signal,ETV7,"1.26 fold enrichment (6-mer frequency, TF over GST control)"
same,binding signal,ELF5,"1.43 fold enrichment (6-mer frequency, TF over GST control)"
same,binding signal,ETV3,"1.37 fold enrichment (6-mer frequency, TF over GST control)"
same,binding signal,ETV6,"1.42 fold enrichment (6-mer frequency, TF over GST control)"
